# In PubChem BioAssay AID1794844 (National Center for Advancing Translational Sciences (NCATS), 2023):
# Fewer than 10 of roughly 2,800 compounds were called active. Inconclusive results (about 7%) are left out. Calls come from the whole dose curve; as a rule, active = well fitted inhibition curve with a large enough effect; inconclusive = small, poorly fitted or top-dose-only effect; inactive = no such curve, though single readings can be large or run the other way. A selection follows.
# Molecular target: Metallo-beta-lactamase type 2 (Klebsiella pneumoniae) (UniProt C7C422)
# Sequence (C7C422 whole entry, looked up): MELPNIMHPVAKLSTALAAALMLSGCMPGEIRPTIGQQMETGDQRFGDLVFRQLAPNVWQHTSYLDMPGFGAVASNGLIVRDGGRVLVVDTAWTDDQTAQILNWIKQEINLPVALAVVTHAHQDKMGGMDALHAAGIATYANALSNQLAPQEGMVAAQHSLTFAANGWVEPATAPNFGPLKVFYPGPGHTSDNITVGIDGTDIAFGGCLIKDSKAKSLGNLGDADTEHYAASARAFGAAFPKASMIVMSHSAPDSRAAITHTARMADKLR
# Assay: qHTS to identify inhibitors of the New Delhi Metallo-beta-lactamase (NDM): Nitrocefin screen against the machine-based learning selections. For activity, negative = inhibition: % of control where 0% means no effect.
# Settings: NDM-1 enzyme, nitrocefin hydrolysis, absorbance 485 nm; series mostly up to 38.4 µM; activity, negative = inhibition: at the top concentration
# Description: Assay Submitter (PI): James Inglese Ph.D., Patricia Dranchak Ph.D., Mahesh Aitha Ph.D. Assay Development and Screening Technology Laboratory (ADST) National Center for Advancing Translational Sciences (NCATS), Rockville, MD National Institute of Health (NIH), Bethesda, Maryland The metallo-beta-lactamases (MBL) are a main antibiotic resistance mechanism evolved by bacteria. There is an urgent clinical need for MBL inhibitors to mitigate this growing threat. To support a machine-based learning study, qHTS has been used to experimentally test inhibitors identified by prediction tools.
# PROTOCOL TABLE (as described by Inglese et al., 2007) SEQUENCE No. (e.g., 1, 2, 3, etc.); […] (e.g., enzyme, Incubation, Reagent, etc.); VALUE; DESCRIPTION Primary Screen 1; NDM-1; 4 uL of 3 nM enzyme [2 nM final] in 50 mM HEPES (pH 7.0), 1 uM […], 0.01% Tween20; Use BioRaptr to dispense into two sets of Aurora black, clear bottom high base 1536-well plates 2; Compounds; 23 nL; Use Pin Tool (Wako) to transfer DMSO control and library compounds in DMSO 3; Incubate; >30 min 4a; Reagent; 2 uL of 50 uM nitrocefin [16.7 uM final] to one set of assay plates 4b; Reagent; 2 uL of 150 uM meropenem [50 uM final] to second set of assay plates 5a; Incubate; 15 min 5b; Incubate; 30 min 6a; Detector; Absorbance at 485 nm (bandwidth = 5 nm, 25 flashes/well) on Tecan Infinity 6b; Detector; Absorbance at 300 nm (bandwidth = 5 nm, 25 flashes/well) on Tecan Infinity NOTES (numbers refer to sequence above) 1; Column 1 of each plate received assay buffer without enzyme and columns 2-48 received enzyme for a final assay concentration of 2 nM. 2; Control plate contained DMSO in columns 1, 2, 3, and 4. 3; Compound interaction with enzyme. 4; Nitrocefin and meropenem substrates were prepared in the same assay buffer as step 1 for a final assay concentration of 16.7 uM and 50 uM, respectively, and added to all wells across respective sets of assay plates. 5; Default reader settings were applied for absorbance read at 485 nm (nitrocefin) or 300 nm (meropenem), bandwidth = 5 nm, 25 flashes/well. References: Inglese J, Shamu CE, Guy RK. 2007. Reporting data from high-throughput screening of small-molecule libraries. Nat Chem Biol. doi:10.1038/nchembio0807-438 Yasgar A, Shinn P, Jadhav A, Auld D, Michael S, Zheng W, Austin CP, Inglese J, Simeonov A. 2008. Compound Management for Quantitative High-Throughput Screening. J Lab Autom 13:79 - 89. doi:10.1016/j.jala.2007.12.004
# Potency is the fitted concentration of half-maximal effect.
Compound,"activity, negative = inhibition",Potency
COCC(=O)N[C@H]1CO[C@H]2[C@@H]1OC[C@@H]2Nc1nccc(-c2cccc(C#N)c2)n1,4.59% [at 57.5 µM] (inactive),–
Cc1cccc(Cl)c1NC(=O)N1CCC2(CC1)C(C(=O)O)CC(=O)N2C (centres undefined),6.76% (inactive),–
Cc1cnc(C(=O)N2CCC(N3C(=O)C4(CCCC4)C3c3ccccc3)CC2)cn1 (centres undefined),0.565% (inactive),–
C[C@@]1(O)CCN(c2ncccc2C(=O)c2nccs2)C[C@@H]1O,-0.625% (inactive),–
COc1nc(C)c(C(=O)N2CCC(c3[nH]ncc3-c3ccccc3)CC2)s1,0.575% (inactive),–
O=C(c1cccnc1)N1CC[C@H](c2nnc(Cc3ccccc3)o2)C1,-2.68% [at 57.5 µM] (inactive),–
Nc1n[nH]c(CNc2cc(-c3ccc(F)cc3)nc3ccnn23)n1,8.01% (inactive),–
N[C@@H](Cc1cnc[nH]1)C(=O)NCc1cccnc1Oc1ccc(F)cc1F,-1.51% (inactive),–
Nc1ccc(-c2ccc(OCCn3ccnc3)cc2)cn1,-4.87% (inactive),–
O=C(Cc1ccccc1C(F)(F)F)N1CCC2(CC1)[C@H](O)C[C@@H]2O,-5.52% (inactive),–
COc1cccc(NC(=O)N[C@H](C)c2onc(-c3ccc(F)cc3)c2C(=O)O)c1,-18.1% [at 57.5 µM] (inactive),–
COC(=O)c1ccccc1NC(=O)Cn1cccc1-c1nc(-c2ccccc2)no1,11.4% (inactive),–
Cc1noc2c(-c3cccnc3)cc(-c3cccs3)nc12,-1.29% [at 57.5 µM] (inactive),–
O=C(Cc1c[nH]c2ncc(-c3cccc(Cl)c3)cc12)NCc1cccnc1,7.39% [at 57.5 µM] (inactive),–
CCN1CCN(C2(C(=O)NCCc3ccccc3)Cc3ccccc3C2)CC1,-0.956% (inactive),–
Cc1nc(C2CCCCN2C(=O)Cc2ccccc2)n[nH]1 (centres undefined),8.61% (inactive),–
Cc1nc(C(=O)N2CCC(c3nnc(CN4CCCC4)n3C)CC2)cs1,-8.34% (inactive),–
CN(Cc1cc(-c2cccs2)n[nH]1)C(=O)c1cn(CCN)nn1,3.42% (inactive),–
Cc1[nH]c2ccc(C(=O)N3CC[C@@](C)(O)[C@@H](O)C3)cc2c1C,-0.0594% (inactive),–
O=C1CC(C(=O)O)C2(CCN(c3cc(C4CC4)ncn3)CC2)N1 (centres undefined),-1.94% (inactive),–
CC(=O)N1CC[C@H](c2nc3cc(C)ccc3o2)C1,-5.97% [at 76.7 µM] (inactive),–
OC(c1cccc(C(F)(F)F)c1)c1nc(Nc2ccc(F)cc2)n[nH]1 (centres undefined),3.6% [at 57.5 µM] (inactive),–
Cc1ccc2nc(C3CCCN(Cc4ccccc4)C3)[nH]c(=O)c2c1 (centres undefined),0.6% [at 57.5 µM] (inactive),–
Cc1ccc(C(=O)N2CCN(c3nnc4cccc(C)n34)CC2)cc1F,-3.81% (inactive),–
CC(=O)N1CCN(C(=O)C[C@@H]2c3nc(NC(=O)C4CCCCC4)sc3C[C@@H]3[C@](C)(CO)[C@H](O)CC[C@]32C)CC1,1.19% (inactive),–
O=C(Nc1ccc([C@H]2OCC(=O)N(C3CCOCC3)[C@@H]2CO)cc1)c1cnccn1,317% [at 57.5 µM] (inactive),–
Cc1cccc(C)c1-c1nc(C(=O)NCCc2ccc(Cl)cc2)n2ccccc12,2.12% (inactive),–

Compound,"activity, negative = inhibition",Potency
Cn1ccc2c(C(=O)N[C@H](c3cccs3)C3CC(O)C3)cccc21 (some centres undefined),-3.78% (inactive),–
CN1CC2(CCN(C(=O)c3ccccc3-c3nn[nH]n3)CC2)CC1C(=O)O (centres undefined),–,6.69 µM (active)
CN(C)c1ccc(-c2nnnn2[C@H]2CO[C@H]3[C@@H]2OC[C@@H]3NS(=O)(=O)c2ccc3ccccc3c2)cc1,-2.44% (inactive),–
N#Cc1cccc(CN2CCOC[C@H]2c2ncc(-c3ccccc3)[nH]2)c1,1.13% [at 57.5 µM] (inactive),–
CCc1ncc(C(=O)N2CCN(c3ccc(Cl)c(Cl)c3)CC2)cn1,-4.54% (inactive),–
O=C(O)CN1CCC[C@]2(C(=O)O)CN(Cc3cccc(O)c3)CC[C@@H]12,–,3.35 µM (active)
COc1ccc(C(=O)N2CC[C@@H](CC(=O)O)[C@@H](CCN3CCN(c4ccccn4)CC3)C2)cc1,-10.6% (inactive),–
Cc1ccccc1C1CCCN1Cc1ncccc1C(=O)O (centres undefined),–,13.4 µM (active)
CCCN1CC2(CCN(C(=O)c3ccc(C)nc3)CC2)CC1C(=O)O (centres undefined),-5.46% (inactive),–
CC(C)(C)c1nnc([C@H]2CCN(Cc3ccco3)C2)o1,2.73% [at 76.7 µM] (inactive),–
Cc1noc(C)c1S(=O)(=O)N1C[C@@H](C(N)=O)[C@H](C2CCN(C)CC2)C1,0.0336% (inactive),–
CC(C)C[C@@H]1N[C@H](C(=O)NCc2cccs2)Cc2c[nH]c3cccc1c23,-5.41% [at 57.5 µM] (inactive),–
COc1cccc(Nc2cc3c(cn2)CN(Cc2cccnc2)CCN3)c1,6.77% [at 57.5 µM] (inactive),–
c1cncc(CNc2cc(-c3cnc4ccccc4n3)c3cc[nH]c3n2)c1,11.1% (inactive),–
CNC(=O)[C@H]1C[C@H](Oc2cccnc2)CN1S(=O)(=O)c1ccc(OC)cc1,1.27% (inactive),–
O=C(N[C@H]1[C@H](O)[C@H](O)C[C@@H]1c1cccnc1)c1ccccn1,-2.52% [at 57.5 µM] (inactive),–
COCCNC(=O)[C@@H]1CCC[C@@H](NC(=O)C2CC2)CN(C)C(=O)C1,-4.15% [at 57.5 µM] (inactive),–
O=C(O)c1cccc(-c2n[nH]c3c2CC(=O)N(c2ccccc2)C3)c1,-14.2% [at 57.5 µM] (inactive),–
COCCN1CCCC2(CCN(C(=O)c3ccccc3)C2)C1 (centres undefined),-3.5% (inactive),–
Cc1noc2c(N3CCOCC3)cc(-c3cccnc3)nc12,5.33% [at 57.5 µM] (inactive),–
CCCNC(=O)NC[C@H]1O[C@@H]2C[C@@H](CC(=O)N3CCC(F)(F)C3)O[C@@H]2[C@@H]1O,3.53% [at 57.5 µM] (inactive),–
O=C1C(c2ccccc2)CC2(CCN(c3cnccn3)CC2)CN1C1CC1 (centres undefined),0.213% (inactive),–
CCNC(=O)O[C@@H]1CO[C@H]2[C@@H]1OC[C@@H]2NC(=S)Nc1ccc(N(C)C)cc1,0.306% [at 57.5 µM] (inactive),–
O=C(Nc1cccc(C(F)(F)F)c1)N[C@H]1CO[C@H]2[C@@H]1OC[C@@H]2Nc1nccc(-c2ccc(-c3ccccc3)cc2)n1,3.13% (inactive),–
COC(=O)[C@@H](C)NC(=O)[C@H]1CN(C(=O)c2cccnc2)CCN1S(C)(=O)=O,0.882% [at 57.5 µM] (inactive),–
O=C(c1ccccc1)N1CCN2C(=O)N(Cc3ccccc3)C(=O)[C@H]2C1,-2.63% [at 57.5 µM] (inactive),–
COCCCNC(=O)N1CC(c2nc(CCOCC3CCOCC3)no2)C1,1.08% (inactive),–
